From PubChem BioAssay come the findings set out here.

Each structure is given as a SMILES string. For part of these data: Potency and affinity values are given separately. Activity calls are given as the source filed them.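 Rule for the calls, unless noted: active = fitted half-maximal concentration within 10 nM to 100 µM, steepness 0.5 to 2, significant signal drop, low assay interference; inactive = the rest.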

Test [1] addresses Cell division control protein 42 homolog (Homo sapiens) (UniProt P60953). Description: activated mutant Cdc42 GTP-binding inhibitors, dose response, biochemical, multiplex bead flow cytometry, Bodipy-FL-GTP (AID 1333;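 active = fitted half-maximal concentration within the tested dose range, moderate curve steepness, a statistically real signal drop, and little compound fluorescence or tag-binding interference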). For orientation: Flow cytometry measures light scatter and fluorescence of single cells or particles in a stream.
The target is the same in test [2]. The test can be described thus: wildtype Cdc42 GTP-binding inhibitors, dose response, biochemical, multiplex bead flow cytometry, Bodipy-FL-GTP (AID 1334;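 active = fitted half-maximal concentration within the tested range, moderate curve steepness, significant signal drop, and little compound fluorescence or bead-linkage interference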). Particulars: bead-based flow cytometry, Bodipy-FL-GTP binding to GST-Cdc42; at 100 µM (top of the series) unless noted.
Test [3] concerns the target GTPase HRas (Homo sapiens) (UniProt P01112). Description: inhibitors of GTP binding to wildtype Ras, dose response, biochemical, multiplex bead flow cytometry (AID 1335). Particulars: bead-based flow cytometry, Bodipy-GTP binding to GST-Ras; at 100 µM (top of the series) unless noted.
For test [4], the system named is Ras-related protein Rab-7a (dog), GTP binding. The test can be described thus: Rab7 GTP binding inhibitors, potency, dose response, biochemical, wildtype, multiplex bead flow cytometry (AID 1336; call rule not given here).
Test [5] deals with Ras-related C3 botulinum toxin substrate 1 (Homo sapiens) (UniProt P63000). The test can be described thus: wildtype Rac1 GTP binding inhibitors, dose response, biochemical, multiplex bead flow cytometry (AID 1340;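 active = dose curve with midpoint inside tested range, moderate steepness, plateau gap beyond fit error, low compound glow and bead-link interference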). The settings on record: GST-Rac1 beads, Bodipy-FL-GTP binding; at 100 µM (top of the series) unless noted.
Test [6] deals with GTPase HRas (Homo sapiens) (UniProt P01112). Description: activated Ras mutant GTP binding inhibitors, dose response, biochemical, multiplex bead flow cytometry (AID 1341;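 active = dose-response curve with midpoint inside the tested range, moderate steepness, significant amplitude and little compound fluorescence or bead-attachment interference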;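 note: GST-tagged constitutively activated Ras mutant immobilized on beads and multiplexed with other GTPases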).
GTPase HRas (Homo sapiens), sequence (P01112 whole entry, looked up): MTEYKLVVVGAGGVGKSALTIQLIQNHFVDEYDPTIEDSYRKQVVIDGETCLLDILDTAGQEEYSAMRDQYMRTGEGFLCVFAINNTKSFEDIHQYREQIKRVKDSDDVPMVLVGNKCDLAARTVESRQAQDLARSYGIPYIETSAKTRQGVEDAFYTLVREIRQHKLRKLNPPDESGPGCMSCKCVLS

Cell division control protein 42 homolog (Homo sapiens), sequence (P60953 whole entry, looked up): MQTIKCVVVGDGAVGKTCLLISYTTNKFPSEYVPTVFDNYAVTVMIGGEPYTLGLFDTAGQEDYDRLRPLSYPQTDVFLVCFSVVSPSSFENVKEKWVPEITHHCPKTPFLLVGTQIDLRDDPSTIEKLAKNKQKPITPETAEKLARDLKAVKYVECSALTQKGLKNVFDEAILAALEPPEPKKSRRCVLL

For `COc1ccccc1OCCSc1nc2ccccc2n1CC(=O)O`, the compound was classed as inactive in test [1], in test [4] and in test [6]. Also, the fluorescence, percent of control (lower = inhibition) in test [2] worked out at 62.3%. The GTP binding, percent of control in test [3] amounted to 87.1%. The compound further had a GTP binding signal, raw median fluorescence (lower = inhibition) (MCF (arbitrary fluorescence units)) in test [5] of 33.6.

As to `CSc1nc(Cc2ccccc2)cc(=O)[nH]1`, the compound was called inactive in test [1], in test [4] and in test [6]. For the same compound, the fluorescence, percent of control (lower = inhibition) in test [2] turned out to be 36.3%. This compound yielded a GTP binding, percent of control in test [3] of 80.4%. The same compound had a GTP binding signal, raw median fluorescence (lower = inhibition) (MCF (arbitrary fluorescence units)) in test [5] of 273.

For `COc1cccc(/C=N/Nc2nn3cnnc3c3ccccc23)c1`, the compound was called inactive in test [1], in test [4] and in test [6]. The fluorescence, percent of control (lower = inhibition) in test [2] is 36.5%. Further, the GTP binding, percent of control in test [3] stood at 47.3%. The GTP binding signal, raw median fluorescence (lower = inhibition) (MCF (arbitrary fluorescence units)) in test [5] came out at 120.

Consider `Cc1cc(/C=c2\sc3nc4ccccc4n3c2=O)c(C)n1-c1ccc(C(=O)O)cc1`, for which the call in test [1], in test [4] and in test [6] was inactive. For the same compound, the fluorescence, percent of control (lower = inhibition) in test [2] was determined as 18.4%. In test [3], this compound returned a GTP binding, percent of control of 70.1%. The GTP binding signal, raw median fluorescence (lower = inhibition) (MCF (arbitrary fluorescence units)) in test [5] is 204.

Take `Cc1ccc(C(=O)c2ccccc2C(=O)O)cc1C`: the call in test [1], in test [4] and in test [6] was inactive. Moreover, the fluorescence, percent of control (lower = inhibition) in test [2] was determined as 113%. Further, the GTP binding, percent of control in test [3] was determined as 141%. In test [5], this compound registered a GTP binding signal, raw median fluorescence (lower = inhibition) (MCF (arbitrary fluorescence units)) of 93.5.

Take `CCNC(=S)N(Cc1cccs1)Cc1cc2cc(OCC)ccc2[nH]c1=O`: the outcome in test [1], in test [4] and in test [6] was inactive. The fluorescence, percent of control (lower = inhibition) in test [2] amounted to 45%. For the same compound, in test [3], the GTP binding, percent of control came to 66%. The GTP binding signal, raw median fluorescence (lower = inhibition) (MCF (arbitrary fluorescence units)) in test [5] was 0.

Regarding `COc1c(C)cc(Br)cc1C(=O)O`, the result in test [1], in test [4] and in test [6] was inactive. In addition, the fluorescence, percent of control (lower = inhibition) in test [2] turned out to be 46.9%. Besides, the GTP binding, percent of control in test [3] is 97%. In test [5], this compound gave a GTP binding signal, raw median fluorescence (lower = inhibition) (MCF (arbitrary fluorescence units)) of 59.3.

Take `NC(=S)N=Nc1c(O)[nH]c2c(Br)cc(Br)cc12`: the compound was called inactive in test [1], in test [4] and in test [6]. In test [2], the fluorescence, percent of control (lower = inhibition) is 32.3%. The GTP binding, percent of control in test [3] turned out to be 73%. This compound yielded a GTP binding signal, raw median fluorescence (lower = inhibition) (MCF (arbitrary fluorescence units)) in test [5] of 198.

Consider `Cc1cc(C)c2sc(N(CCN(C)C)C(=O)c3cc(Cl)sc3Cl)nc2c1`, for which the outcome in test [1], in test [4] and in test [6] was inactive. Further, the fluorescence, percent of control (lower = inhibition) in test [2] came out at 33.6%. Moreover, in test [3], the GTP binding, percent of control worked out at 78.8%. In test [5], this compound registered a GTP binding signal, raw median fluorescence (lower = inhibition) (MCF (arbitrary fluorescence units)) of 283.

On to `CC(C)CCNC(=O)Cc1ccc(Nc2nc(=S)[nH]c3ccccc23)cc1`, for which the call in test [1], in test [4] and in test [6] was inactive. For the same compound, the fluorescence, percent of control (lower = inhibition) in test [2] worked out at 32.2%. Moreover, the GTP binding, percent of control in test [3] was determined as 71.5%. In test [5], this compound registered a GTP binding signal, raw median fluorescence (lower = inhibition) (MCF (arbitrary fluorescence units)) of 169.

As for `Cc1nc2ccc(-c3nc4ccc(N)cc4[nH]3)cc2[nH]1`, the compound was called inactive in test [1], in test [4] and in test [6]. Further, the fluorescence, percent of control (lower = inhibition) in test [2] turned out to be 35.3%. Further, in test [3], the GTP binding, percent of control stood at 79.9%. This compound also registered a GTP binding signal, raw median fluorescence (lower = inhibition) (MCF (arbitrary fluorescence units)) in test [5] of 210.

On to `Cc1ccc(-n2nc3c(=S)[nH]nc(C)c3c2C)cc1`, for which the compound was called inactive in test [1], in test [4] and in test [6]. Besides, the fluorescence, percent of control (lower = inhibition) in test [2] is 54.7%. In test [3], this compound came in with a GTP binding, percent of control of 66.3%. The GTP binding signal, raw median fluorescence (lower = inhibition) (MCF (arbitrary fluorescence units)) in test [5] is 201.

Regarding `Cc1ccc(O)c(C(=O)c2cnn(C(=O)Cc3csc(C)n3)c2)c1`, the call in test [1], in test [4] and in test [6] was inactive. Moreover, the fluorescence, percent of control (lower = inhibition) in test [2] was 37%. In test [3], this compound gave a GTP binding, percent of control of 86.3%. In addition, the GTP binding signal, raw median fluorescence (lower = inhibition) (MCF (arbitrary fluorescence units)) in test [5] came out at 242.

As to `COc1cc(/C=C2/SC(=Nc3ccc(O)cc3)NC2=O)cc(OC)c1O`, the outcome in test [1], in test [4] and in test [6] was inactive. In addition, in test [2], the fluorescence, percent of control (lower = inhibition) is 39.8%. In test [3], this compound showed a GTP binding, percent of control of 84.1%. In test [5], this compound returned a GTP binding signal, raw median fluorescence (lower = inhibition) (MCF (arbitrary fluorescence units)) of 231.

Regarding `Cn1c(=O)n(Cc2ccc(F)cc2)c(=O)c2c1nc1n2CCN1Cc1ccco1`, the outcome in test [1], in test [4] and in test [6] was inactive. Besides, the fluorescence, percent of control (lower = inhibition) in test [2] is 31.2%. This compound also displayed a GTP binding, percent of control in test [3] of 68.1%. This compound gave a GTP binding signal, raw median fluorescence (lower = inhibition) (MCF (arbitrary fluorescence units)) in test [5] of 164.
